These results are taken from PubChem BioAssay (NCI).

“And” between values parts separate entries of the source, which are not always exact repeats. Equal values may be shown once. The panel holds about 83,000 compounds, 20% with a hit somewhere; the sample as a whole holds those more often.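 Step 1: grow cells in 96-well plates. Step 2: add test compound at a single concentration. Step 3: incubate 48 h. Step 4: record percent growth.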 Unmarked numbers belong to inactive results. The source made the active and inactive calls. How the source made its calls: active means growth percent below 10; inactive means the rest.

This assay deals with MDA-MB-468 breast. Put plainly: NCI-60 one-dose screen, 48 h (100 = growth as untreated, 0 = no growth, -100 = all killed). Particulars: 10 µM unless noted.
For `O=C(N=Nc1c(Cl)c(O)c2ccccc2c1O)C(=O)Nc1cccc(C(F)(F)F)c1`, the growth is 80.8%.

`CCCCn1c(=O)c(C2CNC(=O)c3ccccc3N2)cc2ccccc21` (centres undefined): the growth was 107%.

With `CC(C)C[C@@H](NC(=O)[C@@H](Cc1ccccc1)NC(=O)c1cnccn1)B1O[C@H]2[C@H](O)[C@@H](C(=O)NCCCC[C@@H]3NC(=O)[C@@H](Cc4ccccc4)NC(=O)[C@H](CC(=O)O)NC(=O)CNC(=O)[C@H](CCCN=C(N)N)NC3=O)O[C@@H](CN)[C@H]2O1`, the growth was -45.5% (active).

Regarding `C1=C[C@H]2O[C@@H]1c1ccc3[nH]ccc3c12`, the growth was 76.2%.

On to `ClC/C=C/CSc1ncnc2nc[nH]c12`, for which the growth is 103% and 127%.

For `COc1ccc(C2Nc3nc(OC)n(C)c(=O)c3N=C3c4ccccc4C(=O)C32)cc1` (centres undefined), the growth is 104%.

As for `Nc1n[nH]c2cccc(C#Cc3cccc(NC(=O)c4ccc(N5CCOCC5)c(C(F)(F)F)c4)c3)c12`, the growth was 21.8%.

`CC1=C2C(=C[C@@](C)(COS(N)(=O)=O)[C@@H]2O)C(=O)[C@](C)(O)C12CC2`: the growth is -34% (active).

For `CN(Cc1ccccc1)S(=O)(=O)/N=C1\NC(=O)NC1=C(Cl)Cl`, the growth was 22.3%.

As for `CN1CCN(Cc2ccc(NC(=O)c3cncc(C#Cc4cnccc4C#N)c3)cc2C(F)(F)F)CC1`, the growth is 90.5%.

As to `CNc1cc2nc3cc(NC)c(C)cc3cc2cc1C`, the growth is -11.5% (active).

In the case of `O=C1C(=O)c2ccccc2C(O)=C1CCCc1ccc(Oc2ccccc2)cc1`, the growth was 44.7%.

In the case of `CCCCn1sc(=O)n(Cc2ccc(CNC(=O)OCc3ccc4c(Br)cc(Br)c(O)c4n3)cc2)c1=O`, the growth is 27.3%.

Consider `O=[N+]([O-])c1ccccc1NC1c2ccccc2Oc2ccccc21`, for which the growth was 30.6%.
